A number with no mark means an inactive call. For some assays here: Entries with a potency or affinity are not part of this list. Calls of active or inactive are those of the source. Unless noted, the rule behind the calls is not given here.

By inhibition is commonly meant the drop in the measured response relative to a control, in per cent.

Experiment [1] in a line: antimalarial activity against Dd2 strain (AID 2302;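 active = growth inhibition above 50% at the single 2 µM test dose, taken to imply half-maximal potency below 2 µM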;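 note: 0% = DMSO untreated growth and 100% = chloroquine plus artemisinin killed control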). The settings on record: P. falciparum Dd2 in RBCs, LDH growth readout, 72 h; at 2 µM; stronger effect = higher value.
A short description of experiment [2]: human hepatoma cell viability loss – ATP luminescence, cytotoxicity control for P. falciparum antimalarial project, primary screen (AID 2303;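 active = inhibition above 50%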;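 note: 0% = DMSO wells and 100% = digitonin-killed cells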). The settings on record: HepG2 viability, 24-48 h, at 10 µM, stronger effect = higher value.
Experiment [3] addresses L-lactate dehydrogenase (Plasmodium falciparum (isolate CDC / Honduras)) (UniProt Q27743). As to the kind of experiment: PfLDH activity inhibition – cell lysate, 3D7 strain, counter-screen for P. falciparum growth inhibition project (AID 2304).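 Note: 0% = vehicle and 100% = reference inhibitor.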 The settings on record: P. falciparum 3D7 crude extract, LDH APAD/NBT absorbance; at 2 µM; stronger effect = higher value. (The purpose of a counterscreen is to sort out artefacts and off-target activity.)

The nature of experiment [4]: inhibition of 3D7 malaria parasite growth – strain 3D7 (AID 2306).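 Note: 0% = DMSO wells and 100% = chloroquine plus artemisinin control wells.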 As to conditions: P. falciparum 3D7 erythrocytic growth, LDH absorbance, 72 h; at 2 µM; stronger effect = higher value.
Experiment [5] has as its target Calcium-dependent protein kinase 1 (Plasmodium falciparum (isolate 3D7)) (UniProt P62344). As to the kind of experiment: PfCDPK1 kinase inhibitors, biochemical, TCAMS library (AID 1159585; cut-off not given, nearly all actives have IC50 up to about 0.98 µM;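 note: inhibitors leave more ATP so luminescence rises with inhibition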). The settings on record: recombinant PfCDPK1, Kinase-Glo ATP depletion luminescence. In general terms: Kinase-Glo reads ATP consumption through a luciferase reaction.
In experiment [6] the target is Plasmodium falciparum protein kinase 6 (PK6, PF3D7_1337100) (UniProt Q8IDW1). As to the kind of experiment: PfPK6 kinase inhibitors, biochemical, TCAMS library (AID 1159586). The settings on record: recombinant PfPK6, Kinase-Glo ATP depletion luminescence.
Experiment [7] has as its target Protein kinase 7 (PK7), Plasmodium falciparum 3D7 (PF3D7_0213400) (UniProt Q7YTF7). Description: inhibition of Plasmodium PK7 catalytic activity – biochemical, TCAMS antimalarial set, Kinase-Glo luminescence (AID 1159587). As to conditions: recombinant PfPK7, Kinase-Glo ATP depletion luminescence.
Experiment [8] addresses Calcium-dependent protein kinase 4 (Plasmodium falciparum (isolate 3D7)) (UniProt Q8IBS5). As to the kind of experiment: PfCDPK4 kinase inhibitors, biochemical, TCAMS library (AID 1159588; cut-off not given, nearly all actives have IC50 up to about 0.91 µM). As to conditions: recombinant PfCDPK4, Kinase-Glo ATP depletion luminescence.

Sequence of Protein kinase 7 (PK7), Plasmodium falciparum 3D7 (PF3D7_0213400) (Q7YTF7 1-343): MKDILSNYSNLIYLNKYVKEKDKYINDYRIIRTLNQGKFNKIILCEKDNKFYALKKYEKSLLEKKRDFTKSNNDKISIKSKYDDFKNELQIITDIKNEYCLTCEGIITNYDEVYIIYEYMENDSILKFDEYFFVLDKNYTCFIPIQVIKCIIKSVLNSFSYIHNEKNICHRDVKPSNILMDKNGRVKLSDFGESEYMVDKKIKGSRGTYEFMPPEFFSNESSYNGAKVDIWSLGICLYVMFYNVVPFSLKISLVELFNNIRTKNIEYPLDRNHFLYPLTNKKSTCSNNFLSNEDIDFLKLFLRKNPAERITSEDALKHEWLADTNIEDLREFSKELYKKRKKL
Sequence of L-lactate dehydrogenase (Plasmodium falciparum (isolate CDC / Honduras)) (Q27743 whole entry, looked up): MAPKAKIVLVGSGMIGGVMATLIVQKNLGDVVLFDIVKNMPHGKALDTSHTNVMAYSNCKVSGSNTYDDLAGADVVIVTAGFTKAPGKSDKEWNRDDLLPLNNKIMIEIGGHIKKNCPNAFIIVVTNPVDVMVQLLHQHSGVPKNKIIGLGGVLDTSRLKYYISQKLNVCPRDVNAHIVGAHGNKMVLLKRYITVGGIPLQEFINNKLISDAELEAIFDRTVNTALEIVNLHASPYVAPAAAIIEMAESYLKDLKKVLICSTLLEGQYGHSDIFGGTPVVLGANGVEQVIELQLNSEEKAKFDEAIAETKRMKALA
Sequence of Plasmodium falciparum protein kinase 6 (PK6, PF3D7_1337100) (Q8IDW1 1-305): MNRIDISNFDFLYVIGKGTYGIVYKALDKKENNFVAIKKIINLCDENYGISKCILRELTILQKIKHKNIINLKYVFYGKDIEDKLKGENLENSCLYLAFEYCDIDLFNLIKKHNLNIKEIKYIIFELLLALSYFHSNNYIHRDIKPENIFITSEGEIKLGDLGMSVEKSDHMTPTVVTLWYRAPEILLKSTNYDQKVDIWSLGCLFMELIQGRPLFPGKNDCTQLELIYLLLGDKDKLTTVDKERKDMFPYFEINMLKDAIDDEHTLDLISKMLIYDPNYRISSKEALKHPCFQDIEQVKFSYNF
Sequence of Calcium-dependent protein kinase 1 (Plasmodium falciparum (isolate 3D7)) (P62344 whole entry, looked up): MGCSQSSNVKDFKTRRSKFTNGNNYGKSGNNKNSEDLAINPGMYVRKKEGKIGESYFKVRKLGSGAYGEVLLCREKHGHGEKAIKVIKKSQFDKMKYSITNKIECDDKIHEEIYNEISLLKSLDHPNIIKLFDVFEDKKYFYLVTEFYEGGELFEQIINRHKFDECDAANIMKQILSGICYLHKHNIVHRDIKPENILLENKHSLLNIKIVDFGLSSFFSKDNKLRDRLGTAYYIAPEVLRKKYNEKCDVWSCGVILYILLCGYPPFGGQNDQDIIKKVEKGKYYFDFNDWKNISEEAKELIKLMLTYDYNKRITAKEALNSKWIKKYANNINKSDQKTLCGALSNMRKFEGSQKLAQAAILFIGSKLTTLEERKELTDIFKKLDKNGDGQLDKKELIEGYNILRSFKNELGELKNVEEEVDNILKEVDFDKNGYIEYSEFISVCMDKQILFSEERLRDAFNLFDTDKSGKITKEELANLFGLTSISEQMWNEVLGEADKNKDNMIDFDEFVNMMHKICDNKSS
Sequence of Calcium-dependent protein kinase 4 (Plasmodium falciparum (isolate 3D7)) (Q8IBS5 whole entry, looked up): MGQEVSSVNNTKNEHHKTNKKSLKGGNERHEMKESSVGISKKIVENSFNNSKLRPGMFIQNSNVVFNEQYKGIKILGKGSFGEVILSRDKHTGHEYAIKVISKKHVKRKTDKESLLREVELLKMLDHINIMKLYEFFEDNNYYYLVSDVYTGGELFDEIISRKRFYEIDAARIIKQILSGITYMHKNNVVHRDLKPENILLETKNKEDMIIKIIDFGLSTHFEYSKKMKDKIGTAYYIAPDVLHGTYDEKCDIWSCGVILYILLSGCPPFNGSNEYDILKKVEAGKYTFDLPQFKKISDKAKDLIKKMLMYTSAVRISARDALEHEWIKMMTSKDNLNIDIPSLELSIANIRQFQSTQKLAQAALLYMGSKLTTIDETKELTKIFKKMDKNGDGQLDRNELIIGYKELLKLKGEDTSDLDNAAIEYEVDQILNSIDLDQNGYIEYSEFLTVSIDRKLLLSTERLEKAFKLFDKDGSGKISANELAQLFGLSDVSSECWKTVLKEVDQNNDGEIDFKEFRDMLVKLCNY

With `Cc1cccc(C)c1CNc1ccnc2cc(C#N)ccc12`, the growth inhibition is 99% (active) in experiment [1] and 100% (active) in experiment [4]. Moreover, the results for the inhibition in experiment [2] and in experiment [3] were 20% and -1%, respectively. In addition, the outcome in experiment [5], in experiment [6], in experiment [7] and in experiment [8] was inactive.

Take `NC1=NC(c2ccccc2)(c2ccccc2)C(=O)N1Cc1ccc(-c2cccnc2)cc1`: the growth inhibition in experiment [1] is 94% (active); in experiment [4], 99% (active). The inhibition is 15% in experiment [2] and 5% in experiment [3]. The outcome in experiment [5], in experiment [6], in experiment [7] and in experiment [8] was inactive.

In the case of `CCOc1ncccc1CN1CCC(N2CCc3cc(NC(=O)c4ccco4)ccc32)C1` (configuration not stated), the growth inhibition in experiment [1] is 94% (active); in experiment [4] it was 90% (active). Also, the inhibition in experiment [2] is 3%; in experiment [3], 1%. Moreover, the result in experiment [5], in experiment [6], in experiment [7] and in experiment [8] was inactive.

With `FC(F)(F)c1ccc2c(NCCc3ccccc3)ccnc2c1`, the figures for the growth inhibition in experiment [1] and in experiment [4] were 9% and 87% (active), respectively. For the same compound, the inhibition is 14% in experiment [2] and 0% in experiment [3]. Moreover, the outcome in experiment [5], in experiment [6], in experiment [7] and in experiment [8] was inactive.

Turning to `Cc1ccc(NS(=O)(=O)c2ccc(-c3ccccc3)cc2)c(Cn2cnc(N3CCCNCC3)cc2=O)c1`, the growth inhibition is 33% in experiment [1] and 87% (active) in experiment [4]. In addition, the inhibition was 10% in experiment [2] and 4% in experiment [3]. For the same compound, the result in experiment [5], in experiment [6], in experiment [7] and in experiment [8] was inactive.

`COc1cc(C(=O)Nc2ccc(-c3nc4ccccc4[nH]3)cc2)cc(OC)c1OC`: the growth inhibition is 33% in experiment [1] and 99% (active) in experiment [4]. The inhibition is 13% in experiment [2] and -8% in experiment [3]. The outcome in experiment [5], in experiment [6], in experiment [7] and in experiment [8] was inactive.

Take `CCCCCN1CCCC(NS(=O)(=O)c2cccc(C(=O)Nc3cccc(C(F)(F)F)c3)c2)C1` (configuration not stated): the growth inhibition in experiment [1] was 5%; in experiment [4], 86% (active). Moreover, the results for the inhibition in experiment [2] and in experiment [3] were 22% and -2%, respectively. Moreover, the outcome in experiment [5], in experiment [6], in experiment [7] and in experiment [8] was inactive.

With `O=C(c1ccc(-c2ccc(Cl)cc2)o1)N1CCc2cc3nccc(N4CCN5CCC[C@H]5C4)c3cc21`, the growth inhibition in experiment [1] was 86% (active); in experiment [4], 101% (active). Further, the values for the inhibition in experiment [2] and in experiment [3] were 1% and -3%, respectively. The outcome in experiment [5], in experiment [6], in experiment [7] and in experiment [8] was inactive.

As for `CN1CCN(CCCCCCNc2c3ccccc3nc3ccccc23)CC1`, the growth inhibition in experiment [1] is -4%; in experiment [4] it was 101% (active). For the same compound, the inhibition in experiment [2] is 35%; in experiment [3], -3%. Moreover, the result in experiment [5], in experiment [6], in experiment [7] and in experiment [8] was inactive.

For `c1ccc(CNCc2ccc(-c3ccc(-c4nc5ccccc5[nH]4)cc3)cc2)cc1`, the growth inhibition is 93% (active) in experiment [1] and 101% (active) in experiment [4]. In addition, the inhibition is 32% in experiment [2] and 1% in experiment [3]. Besides, the result in experiment [5], in experiment [6], in experiment [7] and in experiment [8] was inactive.

Take `Fc1ccc2nc(-c3cccc(-c4ccc(CN5CCCCC5)cc4)c3)[nH]c2c1`: the results for the growth inhibition in experiment [1] and in experiment [4] were 97% (active) and 99% (active), respectively. The inhibition is 46% in experiment [2] and -2% in experiment [3]. The result in experiment [5], in experiment [6], in experiment [7] and in experiment [8] was inactive.

With `CCc1ccc(-n2c(NC(=O)c3ccccc3)nc3ccc(S(=O)(=O)NC(C)C(C)C)cc32)cc1` (configuration not stated), the growth inhibition in experiment [1] is -4%; in experiment [4] it was 88% (active). In addition, the values for the inhibition in experiment [2] and in experiment [3] were 48% and 0%, respectively. Also, the result in experiment [5], in experiment [6], in experiment [7] and in experiment [8] was inactive.

In the case of `O=C(NC(c1ccc(Cl)cc1)c1ccc2cccnc2c1O)c1ccccc1` (configuration not stated), the results for the growth inhibition in experiment [1] and in experiment [4] were 80% (active) and 87% (active), respectively. Further, the inhibition was 44% in experiment [2] and -2% in experiment [3]. In addition, the result in experiment [5], in experiment [6], in experiment [7] and in experiment [8] was inactive.

For the compound `CC1(C)N=C(N)N=C(N)N1OCc1ccc2ccccc2c1`, the growth inhibition is 97% (active) in experiment [1] and 94% (active) in experiment [4]. The inhibition is 65% (active) in experiment [2] and -9% in experiment [3]. Moreover, the result in experiment [5], in experiment [6], in experiment [7] and in experiment [8] was inactive.

Turning to `c1cc(CNCC2CCCO2)cc(-c2ccc(-c3nc4ccccc4[nH]3)s2)c1` (configuration not stated), the growth inhibition in experiment [1] is 30%; in experiment [4], 95% (active). Further, the inhibition is 8% in experiment [2] and -2% in experiment [3]. Also, the outcome in experiment [5], in experiment [6], in experiment [7] and in experiment [8] was inactive.

Turning to `O=C(/C=C/c1ccc(Cl)c(Cl)c1)NCCCCCN1CCCN(C(=O)Nc2ccc(F)c(Cl)c2)CC1`, the growth inhibition in experiment [1] is 0%; in experiment [4], 95% (active). Moreover, the inhibition in experiment [2] was 31%; in experiment [3] it was 1%. Moreover, the outcome in experiment [5], in experiment [6], in experiment [7] and in experiment [8] was inactive.

As to `CN1CCN(c2cccc(Nc3nccc(NCC(O)c4ccccc4)n3)c2)CC1` (configuration not stated), the growth inhibition is 4% in experiment [1] and 101% (active) in experiment [4]. In addition, the inhibition in experiment [2] is 30%; in experiment [3] it was -2%. Further, the outcome in experiment [5], in experiment [6], in experiment [7] and in experiment [8] was inactive.

Take `Cc1sc(NC(=O)Cc2cccc(C(F)(F)F)c2)nc1-c1cccc(Cl)c1`: the growth inhibition in experiment [1] is 95% (active); in experiment [4] it was 101% (active). The results for the inhibition in experiment [2] and in experiment [3] were 15% and -3%, respectively. The result in experiment [5], in experiment [6], in experiment [7] and in experiment [8] was inactive.

For `COc1ccc(NC(=O)c2ccc(Br)c(C)c2)cc1N1CCN(CCCc2c[nH]c3ccccc23)CC1`, the growth inhibition was 64% (active) in experiment [1] and 102% (active) in experiment [4]. The inhibition in experiment [2] was 21%; in experiment [3] it was 0%. For the same compound, the result in experiment [5], in experiment [6], in experiment [7] and in experiment [8] was inactive.

The values are drawn from PubChem BioAssay.
